What all share (experiment): NCI-60 one-dose screen, 48 h (100 = growth as untreated, 0 = no growth, -100 = all killed)
Details in all cases: 10 µM unless noted

Test [1] concerns NCI-H23 lung.
For test [2], the system named is NCI-H226 lung.
Test [3] concerns NCI-H322M lung.
Test [4] relates to HOP-62 NSCLC.
Test [5] concerns NCI-H460 lung.
The subject of test [6] is HOP-92 NSCLC.
The subject of test [7] is NCI-H522 lung.
Test [8] relates to A549/ATCC NSCLC.
In test [9] the test system is 786-0 renal.
For test [10], the system named is COLO 205 colon.
Test [11] concerns DU-145 prostate.
For test [12], the system named is K-562 leukemia.
Test [13] has as its system MALME-3M melanoma.
In test [14] the test system is MDA-MB-231 breast.
In test [15] the test system is RXF 393 renal.
In test [16] the test system is SF-268 CNS.
Test [17] concerns SF-295 CNS.
Test [18] deals with SF-539 CNS.
Test [19] relates to UACC-257 melanoma.
Test [20] has as its system M14 melanoma.

This is part of a sample that, as a whole, favours compounds with a hit. Of some 83,000 tested, about 20% had one in any assay.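 For each line, cells grew in 96-well plates with the test compound present at a single concentration for 48 hours.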 Values without a mark were called inactive. Active and inactive are the calls of the source. How the source made its calls: active means growth percent below 10; inactive means the rest.

Consider `C[C@H]1C=C(C[C@@H](O)CCCCCCCCCC[C@@H](O)[C@H]2CCC(=O)O2)C(=O)O1`, for which the growth in [1] was 95.5%; in [2], 96.5%; in test [3], 94.2%; in [4] it was 109%; in test [5] it was 113%; in [6], 68%. Also, the growth in [7] is 73.3%; in test [8] it was 110%; in [9], 96.8%; in test [10] it was 92.5%; in test [11], 112%; in [12], 83.5%. The growth in test [13] was 122%; in test [14], 102%; in test [15] it was 100%; in test [16] it was 115%; in [17], 109%; in test [18] it was 92.5%. Moreover, the growth in test [19] is 102%; in test [20] it was 101%.

Regarding `Cc1cc(C)c(O)c(C(=O)CC(Br)C(=O)O)c1` (stereo not given), the growth in test [1] is 96.4%; in test [2], 106%; in [3] it was 101%; in test [4], 106%; in test [5], 108%; in [6], 88.1%. Also, the growth in test [7] is 81.7%; in [8] it was 99.3%; in test [9], 86.2%; in test [10], 116%; in test [11], 95.3%; in test [12] it was 84.5%. Besides, the growth was 111% in test [13]; 121% in test [14]; 119% in test [15]; 95.9% in test [16]; 101% in test [17]; 91.2% in [18]. Besides, the growth in [19] is 96.2%; in [20], 95.1%.

Consider `CC[C@@]1(O)C(=O)OCc2c1cc1n(c2=O)Cc2c-1nc1ccccc1c2/C=N/OC(C)(C)C`, for which the growth in [1] was -4.17% (active); in test [2], -78.7% (active); in [3], 12.4%; in [4], -24.1% (active); in test [5] it was 1.16% (active); in test [6], -11.8% (active). Moreover, the growth in test [7] was -47.8% (active); in test [8], -11% (active); in test [9], 2.49% (active); in test [10], -26.9% (active); in test [11] it was 6.82% (active); in [12], 7.64% (active). Also, the growth was -15.3% (active) in [13]; 24.2% in test [14]; -47.5% (active) in test [15]; 2.41% (active) in test [16]; -1.63% (active) in test [17]; -24.4% (active) in [18]. Besides, the figures for the growth in [19] and in test [20] were -44% (active) and -18% (active), respectively.

On to `Cc1ccc2nc(-c3ccc(-n4on4-c4ccc(/C=C/c5ccc(-n6on6-c6ccc(-c7nc8ccc(C)cc8s7)cc6)cc5S(=O)(=O)O)c(S(=O)(=O)O)c4)cc3)sc2c1`, for which the growth in test [1] is 105%; in test [2], 108%; in [3], 112%; in [4], 121%; in [5] it was 114%; in [6], 138%. For the same molecule, the growth in test [7] is 117%; in test [8], 113%; in test [9], 98.2%; in test [10] it was 119%; in [11], 111%; in test [12] it was 99.2%. Further, the growth was 101% in [13]; 133% in [14]; 110% in test [15]; 99.8% in test [16]; 110% in test [17]; 98.7% in test [18]. Besides, the figures for the growth in [19] and in test [20] were 110% and 99.5%, respectively.

For the molecule `Oc1ccc(O)c(-[n+]2ccccc2)c1`, the growth in [1] was 99.4%; in test [2], 93%; in test [3], 109%; in test [4] it was 94.2%; in test [5], 105%; in [6], 92.6%. The growth in test [7] was 82.7%; in [8], 83.8%; in test [9] it was 95.3%; in [10] it was 112%; in [11], 108%; in [12], 107%. Moreover, the growth in [13] is 112%; in test [14], 110%; in [15], 106%; in [16], 102%; in test [17], 110%; in [18] it was 108%. The values for the growth in [19] and in test [20] were 95.1% and 103%, respectively.

For `O=C1c2ccccc2OC=C(c2ccccc2)N1CCCCN1CCCCC1`, the growth is 67.2% in [1]; 84.3% in test [2]; 91.2% in [3]; 38.1% in [4]; 46.7% in test [5]; 40.2% in test [6]. Moreover, the growth in [7] was 25%; in test [8], 46.8%; in test [9] it was 95.4%; in test [10], -33.6% (active); in test [11], 48.6%; in test [12], 15.6%. Also, the growth is 67.8% in test [13]; 73.8% in [14]; 95.7% in test [15]; 55.5% in test [16]; 79.3% in [17]; 95.7% in test [18]. The growth in test [19] was 66.7%; in test [20], 68%.

`CCc1c(C)c2cc(-n3c(-c4ccc(OC)cc4)csc3=N)c(O)c(C)c2oc1=O`: the growth in test [1] is 26.7%; in test [2], 56%; in test [3], 54.5%; in test [4], 30.4%; in test [5] it was 11.1%; in [6], 33.5%. Further, the growth in test [7] is -46.5% (active); in test [8] it was 26.3%; in test [9], 21.5%; in test [10], 12.6%; in test [11], 17.7%; in test [12], 5.33% (active). For the same molecule, the growth in test [13] is 15.3%; in test [14], 13.4%; in test [15] it was 27.8%; in test [16], 16.5%; in [17], 20.8%; in test [18] it was -0.811% (active). Also, the growth in test [19] was 60.8%; in test [20], 9.77% (active).

With `COc1cc(NC(C)CCCN2C(=O)c3ccccc3C2=O)c2ncccc2c1OC` (stereo not given), the growth in test [1] is 91.6%; in test [2] it was 98.2%; in test [3], 79.5%; in test [4], 80.7%; in test [5], 103%; in test [6], 45.4%. Besides, the growth in [7] is 70.8%; in test [8] it was 100%; in test [9] it was 91.1%; in test [10] it was 101%; in [11] it was 104%; in test [12], 71.3%. Further, the growth is 74.1% in [13]; 90.2% in test [14]; 95% in [15]; 108% in test [16]; 81.1% in [17]; 98.6% in [18]. Also, the growth in test [19] is 99.4%; in test [20] it was 78.7%.

For the molecule `O=C1CCC(c2c(O)cc(O)c3c(=O)c(O)c(-c4ccc(O)c(O)c4)oc23)N1` (stereo not given), the growth in test [1] was 94.7%; in test [2], 104%; in test [3] it was 92.8%; in test [4], 84.3%; in test [5] it was 105%; in test [6], 91.9%. Besides, the growth in test [7] was 70.9%; in test [8] it was 81.1%; in [9], 99.6%; in test [10], 112%; in test [11], 105%; in test [12] it was 96.1%. In addition, the growth in test [13] is 89.6%; in test [14] it was 118%; in test [15], 99.8%; in test [16], 96.4%; in test [17], 101%; in [18], 103%. Also, the growth in test [19] is 86.1%; in test [20], 101%.

`Nc1ncc(-c2ccc3ncnc(Nc4ccc(F)c(Cl)c4)c3c2)cn1`: the growth in test [1] was 56.2%; in test [2], 55.5%; in [3], 33%; in [4], 57.5%; in [5], 11.9%; in test [6], 31.9%. The growth in [7] was 42.9%; in test [8], 34.6%; in test [9] it was 6.18% (active); in test [10], 32.3%; in [11], 43.3%; in test [12], 55.5%. Moreover, the growth is 36.3% in [13]; 54.4% in test [14]; 32.9% in test [15]; 54.9% in [16]; 16.2% in test [17]; 55.4% in [18]. Besides, the growth was 101% in test [19] and 87.5% in test [20].

With `O=C(Nc1cccc([N+](=O)[O-])c1)Nc1cccc([N+](=O)[O-])c1`, the growth in [1] is 28.3%; in test [2], 53%; in [3], 68%; in test [4] it was 88.2%; in test [5], 35.2%; in test [6], 2.97% (active). Besides, the growth in test [7] is 10.1%; in test [8], 60.5%; in [9] it was 71.7%; in test [10] it was 59.1%; in test [11] it was 42.2%; in [12], 15.3%. Also, the growth in [13] was 66.9%; in test [14], 88.1%; in test [15], 99.4%; in test [16] it was 82.6%; in test [17], 34.6%; in test [18], 74.9%. Moreover, the growth in test [19] was 68.1%; in [20] it was 44.6%.

Turning to `O=C(Nc1ccc(-n2ccc3c(NC(=O)c4ccccc4)nccc32)cc1)Nc1cccc(C(F)(F)F)c1`, the growth in [1] is 38.7%; in test [2], 44.7%; in [3] it was 63.2%; in [4], 84.5%; in test [5], 34.3%; in test [6], 32.3%. In addition, the growth in test [7] is 45.8%; in test [8], 7.66% (active); in [9], 88.1%; in test [10], 64.7%; in [11] it was 31.8%; in test [12], 21.2%. Further, the growth in [13] is 73.4%; in [14], 63.7%; in test [15], 10.3%; in [16], 51.8%; in test [17] it was 37.1%; in test [18] it was 44.8%. Also, the growth is 68.8% in test [19] and 43.7% in [20].

The values are drawn from PubChem BioAssay (NCI).
